Source: PubChem (National Center for Advancing Translational Sciences (NCATS))
An excerpt weighted towards active compounds, which were near 5.9% of everything screened.
Gal4-VP16 FLuc – inhibits Gal4-VP16 luciferase reporter, ROR gamma counter-screen; Drosophila S2 Gal4-VP16 UAS-luciferase, luminescence, 20 h; Potency, µM (series often up to 53.6 µM), for the others: at the top dose activity, negative = inhibition, usual class: inhibitors; hit rate 3.5% among 310,000; AID 2546;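 also: Gal4-VP16 expression switched on by copper sulfate through the metallothionein promoter; % is scaled to controls: 0 for no effect and ±100 for the full control effect; nearly all actives have a fitted effect of over 50% in size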
GLP1R ag – agonists of human GLP-1 receptor; AID 624172; hit rate 0.007% among 380,000; Potency, µM (highest dose often 45.6 µM), for inactives: at the highest dose activation, usual class: activators; P43220; HEK293 GLP-1R CRE-luciferase, luminescence, 4-6 h; cells express a hypersensitive GLP-1R form; also: % of control where 0% means no effect
GLP-1R inv ag – GLP-1 receptor (human) inverse agonism; P43220; HEK293 GLP-1R CRE-luciferase, luminescence, 24 h; GLP-1R form is constitutively active; Potency, µM (titrated, usually from 38.3 µM), inactives show at the highest dose activity change, negative = inhibition, most hits filed as inhibitors; hit rate 1.6% among 410,000; also: % is scaled to controls: 0 for no effect and ±100 for the full control effect; nearly all actives have a fitted effect of over 55% in size
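Seeding at 200 cells/uL, 12 h culture, 24 hr compound treatment, then luciferase reagent and a luminescence read; cells are HEK293 stably expressing a constitutively active GLP-1R plus cAMP-responsive luciferase.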
GLP1R cytotox – cytotoxic in the GLP-1 receptor inverse agonist counter-screen; HEK293 cAMP-luciferase reporter cells, luminescence, 24 h; Potency, µM (series often up to 38.3 µM), inactives show at the top dose activity change, negative = inhibition, actives largely listed as inhibitors; hit rate 0.13% among 410,000;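 also: loss of luciferase light is scored as toxicity; % is scaled to controls: 0 for no effect and ±100 for the full control effect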
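Luminescence readout: signal drop marks cytotoxicity. Plated cells grew 12 h at 37 °C, 5% CO2, received 23 nL compound for 24 h, then got luciferase reagent, read after 12 min at RT.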
RORgamma inh – inhibitors of mouse ROR gamma transcriptional activity. P51450. Drosophila S2 Gal4-RORgamma UAS-luciferase reporter, 20 h. Potency, µM (top dose mostly 53.6 µM), without a hit: at the top dose activity change, negative = inhibition, most hits filed as inhibitors. hit rate 5.4% among 310,000; also: % is scaled to controls: 0 for no effect and ±100 for the full control effect; nearly all actives have a fitted effect of over 60% in size
Target sequence (P51450 whole entry, looked up, the tested form may be a part): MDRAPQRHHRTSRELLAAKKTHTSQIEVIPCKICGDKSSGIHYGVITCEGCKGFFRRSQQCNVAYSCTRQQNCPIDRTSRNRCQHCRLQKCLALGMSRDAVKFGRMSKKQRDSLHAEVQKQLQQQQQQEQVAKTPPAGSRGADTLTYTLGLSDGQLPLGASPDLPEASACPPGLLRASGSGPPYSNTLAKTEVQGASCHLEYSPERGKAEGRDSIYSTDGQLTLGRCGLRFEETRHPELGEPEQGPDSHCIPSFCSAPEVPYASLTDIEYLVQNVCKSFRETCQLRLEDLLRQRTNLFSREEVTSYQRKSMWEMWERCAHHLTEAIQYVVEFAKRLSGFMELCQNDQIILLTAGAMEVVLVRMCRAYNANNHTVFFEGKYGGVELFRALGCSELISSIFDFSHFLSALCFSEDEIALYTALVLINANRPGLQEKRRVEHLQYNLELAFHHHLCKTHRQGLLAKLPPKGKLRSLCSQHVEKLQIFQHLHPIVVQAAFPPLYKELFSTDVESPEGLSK
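A Gal4/UAS one-hybrid system in insect cells: metallothionein-promoter Gal4–ROR gamma fusion plus Photinus luciferase reporter. Copper sulfate 700 uM final, 20 hr ambient incubation, luminescent detection after 10 min with reagent.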
* hit, by the source's call; [ ] = another dose, or the depositor's remark. Calls follow the shape of the dose curve; as a rule, active = well fitted curve in the direction sought with a large enough effect; inconclusive = small, poorly fitted or top-dose-only effect, or another doubt; inactive = no such curve, though single readings can be large; an effect the other way counts as inactive or inconclusive. Potency is read from the fitted curve at half-maximal effect.

Results for CCCC(=O)NC(=S)Nc1cccc(Cl)c1N1CCCC1 ?
Gal4-VP16 FLuc: 7.1µM*; GLP1R ag: 11%; GLP-1R inv ag: inconclusive; GLP1R cytotox: inconclusive; RORgamma inh: 1.3µM*

What do the screens show for `S=c1[nH]nc(COc2ccccc2)n1/N=C/c1cccc(Cl)c1Cl`?
Gal4-VP16 FLuc: inconclusive; GLP1R ag: -6%; GLP-1R inv ag: -14%; GLP1R cytotox: -15%; RORgamma inh: inconclusive

What do the screens show for `CC(=O)C(C(C)=O)c1c(Cl)c(O)c(O)c2c(C(=O)c3ccccc3)coc12`?
Gal4-VP16 FLuc: inconclusive; GLP1R ag: -9%; GLP-1R inv ag: 13%; GLP1R cytotox: 1%; RORgamma inh: 16µM*

How did CC(=O)Nc1ccc2nc(-c3ccncc3)[nH]c2c1 do in these assays?
Gal4-VP16 FLuc: -6%; GLP1R ag: -4%; GLP-1R inv ag: 16%; GLP1R cytotox: 2%; RORgamma inh: -19%

What do the screens show for `O=C(NNc1ccccc1Br)C(O)(c1cccc(C(F)(F)F)c1)c1cccc(C(F)(F)F)c1`?
Gal4-VP16 FLuc: inconclusive; GLP1R ag: -32%; GLP-1R inv ag: 3.2µM*; GLP1R cytotox: inconclusive; RORgamma inh: 23%

What do the screens show for `Cc1cccc(-c2ocnc2C(=O)Nc2ccccc2C(=O)N2CCCC2)c1`?
Gal4-VP16 FLuc: -10%; GLP1R ag: 0%; GLP-1R inv ag: -20%; GLP1R cytotox: 24%; RORgamma inh: 10%

How did COc1cc(OC)c(C(=O)CCCCN2CCC3(CC2)NC(=O)NC3=O)cc1NS(=O)(=O)c1ccc(C(F)(F)F)cc1 do in these assays?
Gal4-VP16 FLuc: -13%; RORgamma inh: 4%

How did O=C(Cc1cccc2ccccc12)Nc1nc2ccccc2[nH]1 do in these assays?
Gal4-VP16 FLuc: 8.9µM*; GLP1R ag: 0%; GLP-1R inv ag: 0%; GLP1R cytotox: -26%; RORgamma inh: 7.9µM*

Results for Cc1cccc2nc(Cn3c(=O)n(-c4ccccc4)c(=O)c4c5c(sc43)CCC5)cc(=O)n12 ?
GLP-1R inv ag: 11%; GLP1R cytotox: 0%

What do the screens show for `C=CCCCCCCCCCCCc1ccco1`?
Gal4-VP16 FLuc: inconclusive; RORgamma inh: -17%

How did O=C(Nc1nnc(-c2cccnc2)o1)c1cccc(Cl)c1 do in these assays?
Gal4-VP16 FLuc: 0.71µM*; GLP1R ag: 4%; GLP-1R inv ag: 12%[0.307 µM]; GLP1R cytotox: -1%[0.307 µM]; RORgamma inh: 0.5µM*

What do the screens show for `O=[N+]([O-])c1cccc(-c2nn(-c3ccccc3)cc2CO)c1`?
Gal4-VP16 FLuc: -3%; GLP1R ag: 6%; GLP-1R inv ag: inconclusive; GLP1R cytotox: -10%; RORgamma inh: 1%

What do the screens show for `COc1ccc(C(=O)CC(=O)C(=O)Nc2ccc(OC)c(Cl)c2)cc1`?
Gal4-VP16 FLuc: 9%; GLP1R ag: 5%; GLP-1R inv ag: 20%; GLP1R cytotox: -2%; RORgamma inh: -7%

Results for CCNC(=O)C1CCN(S(=O)(=O)c2ccc3c(c2)CCCN3C(C)=O)CC1 ?
GLP-1R inv ag: 14%; GLP1R cytotox: -16%

Results for CC(Sc1oc(-c2cccs2)nc1S(=O)(=O)c1ccccc1)c1ccccc1 (configuration not stated) ?
GLP-1R inv ag: inconclusive; GLP1R cytotox: -2%

Results for CCS(=O)(=O)Nc1ccc(Cc2ccc(NS(=O)(=O)CC)cc2)cc1 ?
Gal4-VP16 FLuc: inconclusive; GLP1R ag: -10%; GLP-1R inv ag: 0%; GLP1R cytotox: -16%; RORgamma inh: 1.3µM*

How did CCc1nnc(NC(=O)c2cc(-c3ccncc3)nc3ccccc23)s1 do in these assays?
Gal4-VP16 FLuc: -1%; GLP1R ag: -1%; GLP-1R inv ag: -2%; GLP1R cytotox: 1%; RORgamma inh: -4%

What do the screens show for `CC1CC(C)CN(C(=O)c2ccc3c(c2)N(Cc2ccccc2)CCS3)C1` (configuration not stated)?
Gal4-VP16 FLuc: 10%; GLP1R ag: 19%; GLP-1R inv ag: 11µM*; GLP1R cytotox: -16%; RORgamma inh: 2%

How did COc1ccccc1NC(=O)c1cc2c(=O)n(Cc3cccs3)ccc2nc1C do in these assays?
GLP-1R inv ag: -27%; GLP1R cytotox: -10%

How did Cc1nc2ccccn2c1C(=O)N/N=C/c1cc(C)n(-c2ccc(Br)cc2)c1C do in these assays?
Gal4-VP16 FLuc: inconclusive; GLP1R ag: 0%; GLP-1R inv ag: -2%; GLP1R cytotox: -11%; RORgamma inh: 11µM*

How did CC(C)C[C@H](NC(=O)c1nc[nH]c1C(=O)NCc1ccc(CNC(=O)OC(C)(C)C)cc1)C(=O)OCc1ccccc1 do in these assays?
Gal4-VP16 FLuc: inconclusive; GLP1R ag: -1%; GLP-1R inv ag: inconclusive; GLP1R cytotox: 2%; RORgamma inh: 11µM*

What do the screens show for `COc1c(C2=CC(=O)N(C)C2=O)c2c(n1C)C(=O)c1ccccc1C2=O`?
Gal4-VP16 FLuc: 10µM*; RORgamma inh: inconclusive

How did S=C(NCc1ccccc1)NC1CCSc2ccccc21 (configuration not stated) do in these assays?
Gal4-VP16 FLuc: -4%; GLP1R ag: -6%; GLP-1R inv ag: inconclusive; GLP1R cytotox: inconclusive; RORgamma inh: -23%

How did Cc1ccccc1/C=N/NC(=O)Cn1cnc([N+](=O)[O-])n1 do in these assays?
Gal4-VP16 FLuc: -2%; GLP1R ag: -7%; GLP-1R inv ag: 17%; GLP1R cytotox: -14%; RORgamma inh: -28%

How did CN(C)CCn1c2c(c(SCC(=O)Nc3cccc(C(F)(F)F)c3)nc1=O)CCCC2 do in these assays?
GLP1R ag: 7%; GLP-1R inv ag: 10µM*; GLP1R cytotox: -7%

What do the screens show for `Nc1nc2c(c(=O)[nH]1)N=C(CNc1ccc(C(=O)NC(CCC(=O)O)C(=O)O)cc1)CN2` (configuration not stated)?
Gal4-VP16 FLuc: -1%; RORgamma inh: 2%

What do the screens show for `CCCCN1CCc2nc(N3CCN(c4ncccn4)CC3)ncc2C1`?
GLP-1R inv ag: -23%; GLP1R cytotox: -11%

Results for COc1ccccc1N1CCN(C(=O)COc2cccc(C)c2C)CC1 ?
Gal4-VP16 FLuc: 4%; GLP1R ag: 14%; GLP-1R inv ag: 7.1µM*; GLP1R cytotox: -3%; RORgamma inh: 21%

Results for O=C(CNC(=O)c1ccc(Cl)cc1)OCc1cc(=O)n2nc(C3CC3)sc2n1 ?
GLP-1R inv ag: 10%; GLP1R cytotox: 6%

What do the screens show for `CC(C)COc1cccc(C(=O)Nc2ccc(S(=O)(=O)N3CCOCC3)cc2)c1`?
Gal4-VP16 FLuc: -2%; GLP1R ag: 10%; GLP-1R inv ag: inconclusive; GLP1R cytotox: -28%; RORgamma inh: -18%
